Bioassay records as filed in PubChem BioAssay.
GLD-1 TGE inh = GLD-1/TGE RNA complex disruptors, primary screen, biochemical, fluorescence polarization. Female germline-specific tumor suppressor gld-1 (Caenorhabditis elegans), Q17339. purified GLD-1 + fluorescein TGE RNA. inhibition, % at 5.96 µM. 320,000 compounds, 0.44% hits;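 active means percent inhibition above a per-plate cutoff, the plate mean of test compounds plus 3 SD, cut at about 30% in these data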;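 further: 0% = DMSO wells with GLD-1 and probe and 100% = wells lacking GLD-1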
EBV gp42 block = Epstein-Barr virus gp42 inhibitors, primary screen, biochemical, uHTS, fluorescence polarization; Glycoprotein 42 (Epstein-Barr virus (strain AG876)), Q1HVG2; Fluorescence polarization binding assay, mP read-out; inhibition, % (tested at 21.74 µM); 220,000 compounds, 0.42% hits; in the data active means inhibition above about 50%
MEX-5 binding = MEX-5 zinc finger RNA-binding disruptors – biochemical, C. elegans, fluorescence polarization, MLPCN library, primary screen; AID 1832, 2009; Zinc finger protein mex-5 (Caenorhabditis elegans), Q9XUB2; 300,000 compounds, 0.38% hits; MEX-5/FITC-TCR2 RNA binding; stronger effect = lower value; activity score (negative = inhibition of binding), % at 10 µM;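 active means inhibition past about -25% in most replicates, and total fluorescence under double the plate's negative control median, limit read from the data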;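 further: 0% = DMSO and -100% = 5 µM competing unlabeled TCR2 RNA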
eLon inh = inhibitors of E. coli Lon protease, primary screen, biochemical, fluorescence polarization. purified E. coli Lon protease. inhibition, % at 7.94 µM. 360,000 compounds, 0.42% hits. AID 602123, 2011; in the data active means inhibition above about 13%, passing the limit was not always enough;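 further: 0% = enzyme with probe and DMSO and 100% = no enzyme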
Target sequence (P0A9M0 whole entry, looked up): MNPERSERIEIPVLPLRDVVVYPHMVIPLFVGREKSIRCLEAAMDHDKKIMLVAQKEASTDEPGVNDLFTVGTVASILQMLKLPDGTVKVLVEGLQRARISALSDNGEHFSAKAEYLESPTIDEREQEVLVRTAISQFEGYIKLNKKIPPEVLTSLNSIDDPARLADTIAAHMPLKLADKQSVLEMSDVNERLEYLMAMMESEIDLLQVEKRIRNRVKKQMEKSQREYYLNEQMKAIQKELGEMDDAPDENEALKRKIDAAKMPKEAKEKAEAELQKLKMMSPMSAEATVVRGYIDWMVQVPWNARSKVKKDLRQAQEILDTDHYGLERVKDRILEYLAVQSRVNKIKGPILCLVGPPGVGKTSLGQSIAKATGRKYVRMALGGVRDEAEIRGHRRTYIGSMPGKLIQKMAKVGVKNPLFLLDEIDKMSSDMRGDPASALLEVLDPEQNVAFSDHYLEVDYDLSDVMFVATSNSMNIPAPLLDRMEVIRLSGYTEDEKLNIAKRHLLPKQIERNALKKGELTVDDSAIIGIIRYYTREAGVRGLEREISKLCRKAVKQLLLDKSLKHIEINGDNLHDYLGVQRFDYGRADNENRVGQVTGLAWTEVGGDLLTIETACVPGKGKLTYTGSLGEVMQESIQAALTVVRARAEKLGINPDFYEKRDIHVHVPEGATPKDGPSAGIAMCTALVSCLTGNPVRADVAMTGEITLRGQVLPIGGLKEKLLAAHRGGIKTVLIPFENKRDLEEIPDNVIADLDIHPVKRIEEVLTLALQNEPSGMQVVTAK
Bcl-xL primary = inhibitors of human Bcl-xL, primary screen, biochemical, fluorescence polarization, HTS; Bcl-2-like protein 1 (Homo sapiens), Q07817; GST-Bcl-xL / FITC-Bim BH3 peptide fluorescence polarization; inhibition, % at 10.9 µM; 320,000 compounds, 0.7% hits;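 active means inhibition above the mean of all tested compounds plus 3 SD, cutoff set per campaign, cut at about 30% in these data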;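 further: 0% = DMSO wells and 100% = unlabeled Bim-BH3 peptide competitor; inhibitors lower millipolarization by displacing the labeled peptide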
MCL1 BIM primary = inhibitors of MCL1 binding to BIM-BH3, primary screen, biochemical, fluorescence polarization; inhibition, % at 10.9 µM; 320,000 compounds, 0.68% hits; GST-MCL1 / FITC-Bim-BH3 fluorescence polarization;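 active means inhibition above the mean inhibition of all tested compounds plus 3 SD, set per campaign, cut at about 40% in these data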;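 further: 0% = DMSO wells and 100% = unlabeled Bim-BH3 peptide control; higher means more loss of mP so more displacement of Bim peptide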
BCLXL inh confirm = Bcl-xL inhibitors blocking Bim BH3 binding, confirmation, counter-screen for MCL1 inhibitor project, biochemical, fluorescence polarization; shares compounds with MCL1 BIM primary; GST-Bcl-xL / FITC-Bim BH3 peptide FP binding; inhibition, % at 10.9 µM; 1,700 compounds, 54% hits;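 active means inhibition above a cutoff equal to the mean inhibition of all tested compounds plus 3 SD, cut at about 30% in these data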;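 further: 0% = DMSO wells and 100% = unlabeled Bim BH3 control peptide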
MCL1 inh confirm = inhibitors of MCL1 binding to BIM-BH3, confirmation, biochemical, fluorescence polarization, triplicate. shares compounds with MCL1 BIM primary. GST-MCL1 / FITC-Bim-BH3 fluorescence polarization. inhibition, % at 10.9 µM. 1,700 compounds, 61% hits. AID 2168, 2009;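 active means inhibition above the average of all tested compounds plus 3 SD, cut at about 40% in these data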;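 further: 0% = DMSO wells and 100% = unlabeled Bim-BH3 control peptide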
* marks the source's active call; other numbers are inactive results; ? = inconclusive; · = no result given. The list is not random: actives were taken first. Their share in the collection is about 1.5%.

SMILES | GLD-1 TGE inh | EBV gp42 block | MEX-5 binding | eLon inh | Bcl-xL primary | MCL1 BIM primary | BCLXL inh confirm | MCL1 inh confirm
Cn1nc(NC(=O)CC23CC4CC(CC(C4)C2)C3)c2c(F)cccc21 | 7 | -2 | 1 | 1 | 5 | 4 | · | ·
CC1(OC(=O)c2ccc(Cl)nc2)C(=O)C=C2C=C(C3CC3)OC=C2C1=O (stereo unspecified) | 76* | · | -50* | · | 74* | 87* | 83* | 122*
CC1CCN(C(=O)Cn2nnc(-c3ccccc3)n2)CC1 | 7 | · | 2 | -17 | 10 | 45* | -25 | -51
CCCCNC(=S)N(CCO)Cc1cc2cc3c(cc2[nH]c1=O)OCCO3 | 3 | · | -2 | -14 | 9 | 9 | · | ·
CC1(C(=O)NS(=O)(=O)C2CC2)CCCN(C(=O)/C=C/c2ccccc2)C1 (stereo unspecified) | · | · | · | -3 | · | · | · | ·
COc1cccc(C(=O)Nc2ccncc2)c1 | 10 | -6 | -1 | · | 7 | 45* | -1 | 3
O=C(CSc1ccccn1)Nc1ccc2c(c1)C(=O)c1ccccc1C2=O | 4 | 52* | -2 | 2 | 14 | 55* | 29 | 60*
CC(NCC1(N2CCOCC2)CCCCC1)C(=O)Nc1ccc(Cl)cc1Cl (stereo unspecified) | 0 | -6 | -4 | 6 | 8 | 3 | · | ·
CCOC(=O)CCCCCC(=O)Nc1ccc2c(c1)C(=O)N([C@@H](C)CO)C[C@@H](C)[C@H](CN(C)C(=O)c1ccncc1)OCCCC[C@H](C)O2 | · | · | · | -3 | · | · | · | ·
CCOc1ccccc1CNC(=O)c1ccc2nc(N3CCOCC3)sc2c1 | 4 | · | 0 | -11 | 9 | 2 | · | ·
O=[N+]([O-])c1cc(Cl)cc(/C=N/Nc2nc3ccccc3s2)c1O | -1 | -6 | -1 | 1 | 4 | 9 | · | ·
COc1ccc(/C=N/N(C)C2=NS(=O)(=O)c3ccccc32)cc1 | 4 | · | 2 | 7 | 7 | 2 | · | ·
CC1CCN(c2ccc3c(c2)S(=O)(=O)c2cccc(C(=O)NC4CCCCC4)c2C3=O)CC1 | 7 | · | · | -47 | -14 | -67 | · | ·
O=C(Cc1ccc(S(=O)(=O)N2CCOCC2)s1)Nc1nc2c(s1)CCCC2 | 66* | -11 | -2 | -1 | 80* | 102* | 32* | 52*
O=C(N/N=C/c1ccc(Br)cc1)c1ccc(NC(=O)c2ccccc2)cc1 | · | · | · | -6 | · | · | · | ·
Oc1ccc2ccccc2c1CNc1ccccn1 | 3 | · | -1 | 4 | 2 | 3 | · | ·
CCOc1ccc(NC(=O)c2cccc(-n3cccc3)c2)cc1S(=O)(=O)N1CCOCC1 | 12 | · | · | 0 | 0 | 67* | 4 | 56*
CC1CC(C)CN(C(=O)COC(=O)c2ccc3c(c2)OCO3)C1 (stereo unspecified) | 5 | · | · | -7 | 2 | 46* | -1 | 6
Cc1ccccc1C1C(C#N)=C2N=C(N)c3c(sc4c3CCCCC4)N2C2=C1C(=O)CCC2 (stereo unspecified) | 49* | 21 | -3 | -17 | 61* | 67* | 53* | 68*
COc1ccc(/C=C/C(=O)NC(=S)Nc2cc([N+](=O)[O-])ccc2O)cc1OC | 0 | 17 | 0 | 5 | 7 | 41* | 15 | 28
F[B-](F)(F)COc1ccccc1 | · | · | · | 3 | · | · | · | ·
CC(=O)OCC1=C(C(=O)O)N2C(=O)C(NC(=O)c3ccc(COc4cccc(Cl)c4Cl)o3)C2SC1 (stereo unspecified) | -1 | 3 | -4 | 9 | 29 | 51* | 18 | 66*
CCOC(=O)CN(C(=O)CNC(=O)c1ccco1)C(C(=O)NC1CCCCC1)c1cccs1 (stereo unspecified) | 27 | -1 | 0 | -8 | 52* | 92* | 46* | 52*
COc1ccc2cc(C(C)=O)c(=O)oc2c1 | -3 | -4 | 0 | -1 | 2 | -5 | · | ·
CNCc1ccccc1Sc1cccc(O)c1 | 4 | -3 | 0 | 11 | 4 | -6 | · | ·
SMILES | GLD-1 TGE inh | EBV gp42 block | MEX-5 binding | eLon inh | Bcl-xL primary | MCL1 BIM primary | BCLXL inh confirm | MCL1 inh confirm
O=C(COc1ccc(Br)cc1)OCCN1CCCCC1 | 10 | · | 1 | -3 | -1 | 3 | · | ·
O=C(CSc1nnc(SCc2ccccc2)s1)N/N=C/C=C\c1ccco1 | 1 | 53* | 0 | -5 | 1 | 43* | 31* | 59*
O=C(/C=C/c1ccc(Cl)c([N+](=O)[O-])c1)Nc1ccc(N2CCCC2)cc1 | 0 | 37 | -5 | 0 | 0 | 47* | 17 | 43*
CCOC(=O)C(C#N)=C1CCN(Cc2ccccc2)CC1 | 29 | · | -1 | 8 | 58* | 60* | 36* | 36
O=C(O)C1Nc2c(C(=O)N3CCOCC3)cccc2C2C=CCC12 (stereo unspecified) | 17 | -3 | -57* | 6 | 50* | 68* | 42* | 72*
CCn1nc(C)c(/C=C2\CCCC3=C2OC(N)=C(C#N)C3c2c(C)nn(CC)c2C)c1C (stereo unspecified) | 53* | 39 | ? | · | 76* | 72* | 70* | 85*
CCOCCCNC(=O)c1cc2c(=O)n3cccc(C)c3nc2n1C | 5 | · | -1 | -2 | 18 | 17 | · | ·
O=c1ccc2cc3c([nH]c4ccc(Br)cc43)oc-2c1O | 8 | -15 | -79* | -32 | 46* | 85* | 24 | 69*
Cc1ccc(CNC(=O)Cn2nnc(C(=O)Nc3cc(C)ccc3C)c2N)cc1 | 3 | · | -4 | 2 | 1 | 4 | · | ·
CC(=O)N1N=C(c2ccc(C)cc2)CC1c1ccco1 (stereo unspecified) | -1 | -4 | 3 | 5 | -2 | -9 | · | ·
COc1ccccc1NC(=O)CSc1sc2c(O)cc(=O)[nH]c2c1C#N | 1 | · | -2 | -7 | 18 | 45* | 16 | 27
COc1ccc(N2CCN(C(=O)Cc3ccc(OC)c(OC)c3)CC2)cc1 | 4 | · | 0 | -6 | 6 | 6 | · | ·
O=C1CCC/C1=c1\s/c(=C/c2cccnc2)c(=O)n1-c1ccccc1 | · | · | · | -18 | · | · | · | ·
CC(C)c1ccc(C2C3CSCC=C3C(C#N)=C(N)C2(C#N)C#N)cc1 (stereo unspecified) | 4 | -27 | 3 | · | 0 | -13 | · | ·
O=C(OCCN1C(=O)c2cccc3c(N4CCOCC4)ccc(c23)C1=O)c1ccc(Cl)cc1Cl | 73* | 144* | ? | -50 | 39* | 63* | -3 | -2
